Assay results: PubChem BioAssay (NCATS)
Records with an inconclusive call do not appear. Active and inactive are the calls of the source. Unless noted, calls come from the whole dose curve; as a rule, active = well fitted curve in the direction sought with a large enough effect; inconclusive = small, poorly fitted or top-dose-only effect, or another doubt; inactive = no such curve, though single readings can be large; an effect the other way counts as inactive or inconclusive.

Assays:
[1] = biological target: Estrogen receptor (Homo sapiens) (UniProt P03372); test: qHTS assay for small molecule agonists of estrogen receptor alpha signaling (AID 588514; calls by dose curve;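 note: 0% = vehicle only and 100% = reference agonist; nearly all actives have a fitted effect of over 70% in size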)
Estrogen receptor (Homo sapiens), sequence (P03372 whole entry, looked up): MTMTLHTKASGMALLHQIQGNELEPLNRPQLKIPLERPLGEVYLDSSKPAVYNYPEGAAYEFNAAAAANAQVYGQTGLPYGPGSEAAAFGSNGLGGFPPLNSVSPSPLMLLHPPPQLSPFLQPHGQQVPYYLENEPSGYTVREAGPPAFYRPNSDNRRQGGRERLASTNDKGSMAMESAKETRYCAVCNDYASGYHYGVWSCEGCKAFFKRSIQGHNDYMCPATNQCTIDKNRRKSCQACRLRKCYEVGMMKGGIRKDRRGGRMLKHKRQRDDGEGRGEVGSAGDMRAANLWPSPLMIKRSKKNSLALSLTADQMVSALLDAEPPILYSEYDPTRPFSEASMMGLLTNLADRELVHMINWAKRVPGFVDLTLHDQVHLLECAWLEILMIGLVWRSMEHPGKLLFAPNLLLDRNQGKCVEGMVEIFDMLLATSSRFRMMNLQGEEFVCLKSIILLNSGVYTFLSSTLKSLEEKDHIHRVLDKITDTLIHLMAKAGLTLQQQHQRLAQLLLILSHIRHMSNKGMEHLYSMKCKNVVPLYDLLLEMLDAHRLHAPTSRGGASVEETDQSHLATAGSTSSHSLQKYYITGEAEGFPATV
In short: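 Reporter-gene assay. […] controls beta-lactamase in HEK 293 GripTite cells; after 18 hrs with compound, CCF4 substrate is added for 2 hrs and fluorescence is read.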

[2] = biological target: Glucocorticoid receptor (Homo sapiens) (UniProt P04150); test: qHTS assay for small molecule agonists of glucocorticoid receptor signaling (AID 588532; active = well fitted curve in the direction sought with a large enough effect in the signal ratio, with a control signal flat; the % refers to the signal ratio;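 note: 100% = dexamethasone at 0.1 µM and 0% = DMSO only wells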); settings: HeLa MMTV-bla, beta-lactamase ratio, agonist, 18 h; stronger effect = higher value; percent of dexamethasone control, DMSO zero
Glucocorticoid receptor (Homo sapiens), sequence (P04150 whole entry, looked up): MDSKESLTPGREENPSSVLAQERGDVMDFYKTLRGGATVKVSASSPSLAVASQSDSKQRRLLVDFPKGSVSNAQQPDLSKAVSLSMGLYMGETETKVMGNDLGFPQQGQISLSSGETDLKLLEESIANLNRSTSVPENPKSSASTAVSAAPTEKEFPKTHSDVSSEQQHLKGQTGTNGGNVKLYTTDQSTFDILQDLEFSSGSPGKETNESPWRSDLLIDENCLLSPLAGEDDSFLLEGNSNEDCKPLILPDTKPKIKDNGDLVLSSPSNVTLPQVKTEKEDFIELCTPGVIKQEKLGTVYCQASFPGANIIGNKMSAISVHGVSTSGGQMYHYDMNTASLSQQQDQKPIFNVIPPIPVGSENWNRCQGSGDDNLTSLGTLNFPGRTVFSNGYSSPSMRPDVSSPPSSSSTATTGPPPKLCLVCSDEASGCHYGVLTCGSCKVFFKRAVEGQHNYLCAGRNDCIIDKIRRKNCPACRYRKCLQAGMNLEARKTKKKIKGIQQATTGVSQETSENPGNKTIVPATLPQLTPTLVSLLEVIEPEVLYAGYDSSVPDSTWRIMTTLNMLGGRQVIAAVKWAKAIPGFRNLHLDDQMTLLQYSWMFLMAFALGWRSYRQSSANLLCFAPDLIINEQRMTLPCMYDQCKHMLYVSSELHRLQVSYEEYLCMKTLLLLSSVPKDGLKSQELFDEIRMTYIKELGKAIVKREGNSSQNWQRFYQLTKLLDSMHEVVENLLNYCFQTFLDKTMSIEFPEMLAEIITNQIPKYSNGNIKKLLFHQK
In short: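 Quantitative HTS using CellSensor MMTV-bla HeLa cells in charcoal/dextran-treated serum; compounds tested up to 92 uM. After 18 h at 37 C, CCF4 dye reported reporter induction.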

[3] = biological target: Glucocorticoid receptor (Homo sapiens) (UniProt P04150); test: qHTS assay for small molecule antagonists of glucocorticoid receptor signaling (AID 588533; active = well fitted inhibition curve with a large enough effect in the signal ratio, with a control signal flat, not every such curve was filed as active; the % refers to the signal ratio;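 note: cells stimulated with 2 nM dexamethasone as agonist; % is set by controls: 0 for no effect and ±100 for the full control effect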)
In short: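 Antagonist-mode qHTS: compound titrations added to GRE-bla HeLa cells, then dexamethasone 2 nM final; 18 h, 37 C. CCF4 FRET fluorescence normalized to dexamethasone and DMSO; IC50 from Hill fit.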

[4] = qHTS assay for small molecule antagonists of peroxisome proliferator-activated receptor delta signaling (AID 588535); settings: HEK293T PPARd-UAS-bla, beta-lactamase FRET ratio, 18 h; 460 nm channel;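 note: cells co-treated with a PPAR-delta agonist as stimulator during compound exposure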
In short: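 Cell-based beta-lactamase assay in antagonist mode: 4000 HEK293T PPAR-delta-UAS-bla cells per well, 5 hr preincubation then 18 hr compound incubation at 37 C. IC50 obtained by Hill equation fitting.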

[5] = biological target: Vitamin D3 receptor (Homo sapiens) (UniProt P11473); test: qHTS assay for small molecule agonists of vitamin D receptor signaling (AID 588543; calls by dose curve;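 note: 0% = DMSO basal and 100% = reference agonist control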)
Vitamin D3 receptor (Homo sapiens), sequence (P11473 whole entry, looked up): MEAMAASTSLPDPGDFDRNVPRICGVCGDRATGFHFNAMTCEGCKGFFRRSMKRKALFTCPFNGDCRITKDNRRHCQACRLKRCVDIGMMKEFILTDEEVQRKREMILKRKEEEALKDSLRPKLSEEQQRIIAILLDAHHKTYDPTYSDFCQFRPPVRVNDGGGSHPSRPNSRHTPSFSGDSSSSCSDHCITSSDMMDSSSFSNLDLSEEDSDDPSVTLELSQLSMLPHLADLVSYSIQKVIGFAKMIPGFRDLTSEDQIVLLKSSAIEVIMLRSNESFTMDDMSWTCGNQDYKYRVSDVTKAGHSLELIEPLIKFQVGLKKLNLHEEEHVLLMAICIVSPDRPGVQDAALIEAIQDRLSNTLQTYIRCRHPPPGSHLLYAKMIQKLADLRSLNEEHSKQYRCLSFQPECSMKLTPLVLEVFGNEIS
In short: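 Reporter cells (HEK293T, VDR-UAS-bla) were seeded in medium with 2% charcoal-stripped serum and incubated 5 h, then compounds in concentration series were added for 16 h at 37 °C. Stimulation was scaled between DMSO basal and 50 nM 1α,25-dihydroxyvitamin D3.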

[6] = qHTS assay for small molecule agonists of retinoid X receptor alpha signaling (AID 588544; calls by dose curve;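 for activation: 0% = DMSO basal wells and 100% = reference agonist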); settings: HEK293T RXRa-UAS-bla, beta-lactamase reporter, 18 h; 530 nm emission
[7] = biological target: Retinoic acid receptor RXR-alpha (Homo sapiens) (UniProt P19793); test: as above
Retinoic acid receptor RXR-alpha (Homo sapiens), sequence (P19793 whole entry, looked up): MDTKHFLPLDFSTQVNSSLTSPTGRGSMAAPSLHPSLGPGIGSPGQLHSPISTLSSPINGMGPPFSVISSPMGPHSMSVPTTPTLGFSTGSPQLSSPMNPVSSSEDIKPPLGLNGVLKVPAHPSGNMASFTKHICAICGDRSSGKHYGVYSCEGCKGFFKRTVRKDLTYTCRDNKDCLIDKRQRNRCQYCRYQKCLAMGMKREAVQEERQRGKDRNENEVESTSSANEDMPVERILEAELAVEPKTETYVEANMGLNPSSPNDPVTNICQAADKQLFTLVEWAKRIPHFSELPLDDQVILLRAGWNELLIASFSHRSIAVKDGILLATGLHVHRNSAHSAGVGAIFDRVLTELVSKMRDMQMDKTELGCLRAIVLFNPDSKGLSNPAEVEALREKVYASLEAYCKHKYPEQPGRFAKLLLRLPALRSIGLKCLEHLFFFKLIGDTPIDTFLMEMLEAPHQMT

[8] = biological target: Thyroid hormone receptor beta (Homo sapiens) (UniProt P10828); test: qHTS assay for small molecule agonists of thyroid hormone receptor beta signaling (AID 588545; calls by dose curve;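 note: 0% = DMSO only and 100% = 10 nM T3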)
Thyroid hormone receptor beta (Homo sapiens), sequence (P10828 whole entry, looked up): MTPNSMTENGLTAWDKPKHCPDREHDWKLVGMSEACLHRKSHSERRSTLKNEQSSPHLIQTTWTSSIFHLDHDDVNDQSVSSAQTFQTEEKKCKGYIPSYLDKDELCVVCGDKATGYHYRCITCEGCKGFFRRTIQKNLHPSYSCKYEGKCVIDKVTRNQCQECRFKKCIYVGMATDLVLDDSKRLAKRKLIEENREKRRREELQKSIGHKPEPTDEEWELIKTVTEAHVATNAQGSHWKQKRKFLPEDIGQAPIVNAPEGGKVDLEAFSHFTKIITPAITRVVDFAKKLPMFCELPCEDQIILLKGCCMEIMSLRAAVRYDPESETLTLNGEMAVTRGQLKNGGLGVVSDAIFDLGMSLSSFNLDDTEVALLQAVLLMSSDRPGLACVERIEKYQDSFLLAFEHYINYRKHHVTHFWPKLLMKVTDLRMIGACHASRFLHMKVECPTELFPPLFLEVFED
In short: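 Beta-lactamase reporter activity under TR response element control is measured in HEK 293 cells after 18 hrs compound exposure. Signal is ratiometric CCF4 fluorescence, 460/530 nm.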

[9] = qHTS assay for small molecule antagonists of retinoid X receptor alpha signaling (AID 588546; active = well fitted inhibition curve with a large enough effect in the signal ratio, with a control signal flat, not every such curve was filed as active; the % refers to the signal ratio;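 note: cells stimulated with 9-cis-retinoic acid as agonist; % is set by controls: 0 for no effect and ±100 for the full control effect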); settings: HEK293T RXRa-UAS-bla, beta-lactamase ratio, antagonist mode; measured here: W530 green channel, cytotoxicity proxy
In short: (§1)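 Beta-lactamase reporter inhibition, read as CCF4 fluorescence ratio (ex 405, em 460/530 nm) after 2 h at RT. HEK293T UAS-bla cells, 2500/well, were stimulated with 9-cis-RA at 500 or 100 nM final alongside test compound for 18 h at 37 C.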

[10] = biological target: Retinoic acid receptor RXR-alpha (Homo sapiens) (UniProt P19793); test: as above; settings: HEK293T RXRa-UAS-bla, beta-lactamase ratio, antagonist mode
In short: as §1

[11] = biological target: Thyroid hormone receptor beta (Homo sapiens) (UniProt P10828); test: qHTS assay for small molecule antagonists of thyroid hormone receptor beta signaling (AID 588547; active = well fitted inhibition curve with a large enough effect in the signal ratio, with a control signal flat, not every such curve was filed as active; the % refers to the signal ratio;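 note: cells stimulated with 0.4 nM T3 agonist during compound exposure; series mostly up to about 77 µM; % is set by controls: 0 for no effect and ±100 for the full control effect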); settings: TR-UAS-bla HEK293, beta-lactamase ratio, antagonist mode, 18 h
In short: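 Inhibition of T3-driven (0.4nM final) beta-lactamase reporter activity was measured over 0.59 nM to 92 uM compound after 18 h at 37 C. The cells were GripTite HEK293 TR-UAS-bla in charcoal/dextran-stripped serum, with CCF4 ratio read-out and IC50 from Hill fits.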

[12] = qHTS assay for environmental chemicals that activate the Aryl hydrocarbon Receptor (AhR) signaling pathway (AID 651777); settings: 1A2-DRE human hepatoma cells, luciferase, 24 h; activation: stronger effect = higher value; note: % of control where 0% means no effect; nearly all actives have a fitted effect of over 15% in size
In short: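 Luminescence read-out: One-Glo added for 30 min at RT after 24 hr compound treatment (37 C, 5% CO2) of human hepatoma cells expressing a DRE/CYP1A2 promoter–luciferase reporter; increased signal indicates AhR activation.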

[13] = biological target: Peroxisome proliferator-activated receptor alpha (Homo sapiens) (UniProt Q07869); test: qHTS assay for small molecule agonists of the peroxisome proliferator-activated receptor alpha (PPARalpha) signaling pathway (AID 651778); settings: PathHunter PPARalpha complementation, chemiluminescence, 6 h; max response: stronger effect = higher value; note: % of control where 0% means no effect
Peroxisome proliferator-activated receptor alpha (Homo sapiens), sequence (Q07869 whole entry, looked up): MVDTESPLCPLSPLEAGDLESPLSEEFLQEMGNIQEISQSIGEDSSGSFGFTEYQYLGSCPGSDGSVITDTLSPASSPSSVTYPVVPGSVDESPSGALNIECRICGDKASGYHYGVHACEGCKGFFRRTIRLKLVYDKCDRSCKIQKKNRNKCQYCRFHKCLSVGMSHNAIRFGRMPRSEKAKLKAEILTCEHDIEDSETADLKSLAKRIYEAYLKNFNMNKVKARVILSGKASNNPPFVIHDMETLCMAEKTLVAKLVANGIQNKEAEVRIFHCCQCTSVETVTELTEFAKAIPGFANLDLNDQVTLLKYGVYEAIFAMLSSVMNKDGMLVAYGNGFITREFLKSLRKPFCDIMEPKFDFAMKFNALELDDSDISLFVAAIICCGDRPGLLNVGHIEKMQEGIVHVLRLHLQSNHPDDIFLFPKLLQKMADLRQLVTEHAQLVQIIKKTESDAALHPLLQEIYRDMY
In short: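 Chemiluminescence from complemented enzyme reported PPARalpha activation in cells after 6 hr of compound treatment at 37 C. The detection reagent was incubated for 60 min at room temperature, and compounds were scored as agonists.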

[14] = qHTS assay for small molecule agonists of the antioxidant response element (ARE) signaling pathway measured by Nrf2-dependant transcriptional activity (AID 720636; active = well fitted curve in the direction sought with a large enough effect in the repeat runs; an effect the other way counts as inactive or inconclusive;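 note: HepG2 cells with an ARE-driven luciferase reporter; % of control where 0% means no effect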)
In short: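 HepG2 ARE-luc reporter line, 1% dialyzed FBS; 6 hr attachment at 37 C, compound pinned in, 16 hr at 37 C/5% CO2; ONE-Glo, 30 min RT, luminescence read.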

[15] = qHTS assay for small molecule agonists of the antioxidant response element (ARE) signaling pathway measured by Nrf2-dependant transcriptional activity - cell viability counter screen (AID 720653; active = well fitted curve in the direction sought with a large enough effect in the repeat runs; an effect the other way counts as inactive or inconclusive; note: % is set by controls: 0 for no effect and ±100 for the full control effect); settings: ARE-bla HepG2 viability, CellTiter-Glo ATP luminescence, 16 h; max response: stronger effect = lower value
In short: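 Cytotoxicity counter screen: intracellular ATP quantified by CellTiter-Glo luminescence in the same ARE-bla HepG2 plates, after 16 h compound exposure and a 2 h beta-lactamase substrate step.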

[16] = qHTS assay for cell viability of HEK293 cells (AID 743288); settings: ATP luminescence (CellTiter-Glo), 18 h; max response: stronger effect = lower value; note: nearly all actives have a fitted effect of over 50% in size; note: potency is the fitted concentration of half-maximal effect
In short: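 HEK293 parental, 2,000 cells/well; ≥5 h pre-incubation 37 C; pintool compound addition; 18 h, 37 C; CellTiter-Glo 30 min RT; luminescence read.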

[17] = qHTS assay for cell viability of the p53RE-bla HCT-116 cell line (AID 743292); note: % is set by controls: 0 for no effect and ±100 for the full control effect; nearly all actives have a fitted effect of over 55% in size
In short: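 Luminescent ATP quantitation (CellTiter-Glo) served as the viability read-out; reagent was added after 16 h compound exposure at 37 C and read after 30 min at room temperature. Cells: p53RE-bla HCT-116, 4,000 per well.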

[18] = biological target: Nuclear receptor subfamily 1 group I member 2 (Rattus norvegicus) (UniProt Q9R1A7); test: qHTS assay for small molecule activators of the rat pregnane X receptor (rPXR) signaling pathway (AID 651751; call rule not given here; note: 0% is about no effect); settings: rPXR reporter cells, luciferase (One-Glo), 24 h
Nuclear receptor subfamily 1 group I member 2 (Rattus norvegicus), sequence (Q9R1A7 whole entry, looked up): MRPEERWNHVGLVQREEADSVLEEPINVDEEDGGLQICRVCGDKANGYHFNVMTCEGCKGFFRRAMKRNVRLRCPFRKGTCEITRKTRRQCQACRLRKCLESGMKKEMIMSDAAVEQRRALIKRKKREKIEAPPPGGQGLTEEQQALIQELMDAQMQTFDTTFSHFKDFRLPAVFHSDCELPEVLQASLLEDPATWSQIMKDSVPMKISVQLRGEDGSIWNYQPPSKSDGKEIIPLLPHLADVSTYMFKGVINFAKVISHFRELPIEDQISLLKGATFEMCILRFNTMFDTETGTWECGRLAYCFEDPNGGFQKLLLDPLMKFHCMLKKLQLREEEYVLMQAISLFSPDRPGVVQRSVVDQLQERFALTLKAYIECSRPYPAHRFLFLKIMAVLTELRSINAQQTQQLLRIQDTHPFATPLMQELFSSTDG

[19] = qHTS assay for small molecule activators of the human pregnane X receptor (PXR) signaling pathway (AID 720659; call rule not given here; note: 0% is about no effect)
[20] = biological target: Peroxisome proliferator-activated receptor gamma (Homo sapiens) (UniProt P37231); test: qHTS assay for small molecule agonists of peroxisome proliferator-activated receptor gamma signaling (AID 588536; active = well fitted curve in the direction sought with a large enough effect in the signal ratio, with a control signal flat, not every such curve was filed as active; the % refers to the signal ratio;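 note: 0% = DMSO basal wells and 100% = rosiglitazone at 2 µM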)
Peroxisome proliferator-activated receptor gamma (Homo sapiens), sequence (P37231 whole entry, looked up): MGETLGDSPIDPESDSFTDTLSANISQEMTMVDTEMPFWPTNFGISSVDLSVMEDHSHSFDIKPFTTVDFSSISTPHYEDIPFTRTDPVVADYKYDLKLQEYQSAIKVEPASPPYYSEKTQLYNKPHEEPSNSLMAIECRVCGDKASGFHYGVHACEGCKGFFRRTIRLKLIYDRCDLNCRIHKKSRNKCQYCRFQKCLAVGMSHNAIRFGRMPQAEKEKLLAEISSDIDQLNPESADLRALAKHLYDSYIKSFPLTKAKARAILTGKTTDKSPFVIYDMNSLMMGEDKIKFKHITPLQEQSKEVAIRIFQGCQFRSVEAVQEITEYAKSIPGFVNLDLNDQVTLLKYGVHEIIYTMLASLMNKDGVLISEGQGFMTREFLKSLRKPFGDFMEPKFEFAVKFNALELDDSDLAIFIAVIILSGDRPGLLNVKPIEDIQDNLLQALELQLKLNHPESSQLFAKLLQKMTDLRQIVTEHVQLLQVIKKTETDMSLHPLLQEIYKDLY
In short: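 HEK293 UAS-bla reporter line, 1% charcoal/dextran FBS; titration, 16 h, 37 C; CCF4 loading 2 h RT; fluorescence 460/530 nm. Normalized to rosiglitazone 2 uM = 100%, DMSO = 0%.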

O=C(O)C(Oc1ccc(Cl)cc1)Oc1ccc(Cl)cc1
4.78%: max response [6]
-7.28%: max response [9]
-2.46%: max response [4]
inactive: Potency [1] | activation [2] -6.89% | Potency [3] | outcome [5] | Potency [7] | Potency [8] | max response [10] -10.5% | activity change % (negative = inhibition) [11] -5.07% | activation [12] -1.04% | max response [13] 4.93% | Potency [14] | max response [15] -5.82% | max response [16] -2.57% | Potency [17] | max response [18] -9.92% | outcome [19]

CCCCCCCOC(=O)c1ccccc1C(=O)OCCCCCCC
-2.68%: max response [6]
-7.26%: max response [4]
inactive: Potency [1] | activation [2] -3.48% | Potency [3] | outcome [20] | outcome [5] | Potency [7] | Potency [8] | max response [10] 5.05% | activation [12] -0.336% | max response [13] 0.0123% | Potency [14] | max response [15] 6.19% | max response [16] -8.86% | Potency [17] | max response [18] -1.98% | outcome [19]
-8.81%: max response [9]

CCC(=O)C1C(=O)CC(C(=O)O)CC1=O (stereo not given)
-10.4%: max response [6]
inactive: activation [2] 6.99% | outcome [20] | outcome [5] | Potency [7] | Potency [8] | activation [12] -0.512% | max response [13] 1.2% | Potency [14] | max response [15] 14.2% | max response [16] 6.24% | max response [18] -8.49% | outcome [19]

CCOC(=O)c1ccccc1C
-8.14%: max response [6]
-9.25%: max response [9]
inactive: activation [2] 10.9% | Potency [3] | outcome [20] | Potency [7] | Potency [8] | max response [10] 1.73% | activity change % (negative = inhibition) [11] -2.99% | activation [12] -0.718% | max response [13] -0.0686% | Potency [14] | max response [15] 0.0878% | max response [16] 0.0695% | Potency [17] | max response [18] 1% | outcome [19]

CN(C)Cc1cc(CN(C)C)c(O)c(CN(C)C)c1
-13.7%: max response [6]
-16.5%: max response [9]
inactive: Potency [1] | Potency [3] | outcome [20] | Potency [7] | Potency [8] | max response [10] -13.1% | activation [12] -0.0067% | max response [13] -1.39% | max response [15] -15.7% | max response [16] -7.71% | Potency [17] | max response [18] 1.59% | outcome [19]

CC1(C)[C@@H]([C@@H](Br)C(Br)(Br)Br)[C@H]1C(=O)O[C@H](C#N)c1cccc(Oc2ccccc2)c1
active: Potency [16] 50.1 µM
inactive: Potency [1] | activation [2] -6.04% | Potency [3] | outcome [5] | activity change % (negative = inhibition) [11] -17.9% | activation [12] 0.917% | max response [13] -5.06% | Potency [14] | max response [15] -14.5% | Potency [17]

CCOC(=O)C(C)Oc1ccc(Oc2cnc3cc(Cl)ccc3n2)cc1 (stereo not given)
22.1%: max response [9]
inactive: Potency [1] | activation [2] -6.64% | outcome [20] | outcome [5] | max response [10] -14.1% | activation [12] 1.27% | max response [13] 11.2% | max response [15] -11.5% | max response [16] 4.59% | outcome [19]
